Screening data deposited in PubChem BioAssay by National Center for Advancing Translational Sciences (NCATS).
Most compounds without a hit are left out; they make up all but 1.5% or so of the library.
FEN1 inhibitor = inhibitors of human flap endonuclease 1; AID 588795; 0.35% of 390,000 active; Potency, µM (top dose mostly 114 µM), hits mostly inhibitors; Recombinant FEN1 flap cleavage, fluorescence, 15 min; P39748; also: nearly all actives have a fitted effect of over 65% in size
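In this screen, 50 nM flap DNA substrate was added to 10 nM FEN1 pretreated with compound for 15 min at room temperature; cleavage was followed with reads at 0 and 15 min, and Hill fitting gave concentration–response parameters.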
KAT2A inh = inhibitors of human GCN5L2 histone acetyltransferase | AID 504327 | 0.21% of 390,000 active | Potency, µM (highest dose often 58.9 µM), usual class: inhibitors | GCN5L2 HAT assay, ThioGlo1 CoA-SH fluorescence | Q92830
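Fluorescence readout, Ex340nm/Em540nm: ThioGlo1 (50uM final) reacts with free CoA thiol released as 20nM GCN5L2 acetylates H3(1-25) peptide (75uM) using acetyl-CoA (70uM). Compound and enzyme sat 15 min beforehand; 20 min room-temperature reaction.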
APE1 inh = blocks human APE1 abasic DNA cleavage | P27695 | recombinant APE1, TAMRA/BHQ-2 abasic DNA cleavage fluorescence | Potency, µM (titrated, usually from 65.8 µM), most hits filed as inhibitors | 0.35% of 350,000 active | AID 2517; also: nearly all actives have a fitted effect of over 55% in size
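Step 1: APE1 (0.75 nM) with compound, 15 min RT. Step 2: add 50 nM fluorophore/quencher THF duplex. Step 3: three fluorescence reads 60 s apart (525/598 nm); read 3 minus read 1 = reaction progress.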
BLM inh = blocks DNA unwinding by human BLM helicase | recombinant BLM DNA unwinding, fluorescence dequenching | Potency, µM (series often up to 56.1 µM), hits mostly inhibitors | 0.2% of 350,000 active; also: nearly all actives have a fitted effect of over 35% in size
RECQ1 helicase = blocks DNA unwinding by human RECQ1; P46063; RECQ1 DNA unwinding, red fluorescence kinetic read; Potency, µM (doses to about 57.3 µM), hits mostly inhibitors; 0.54% of 240,000 active; also: nearly all actives have a fitted effect of over 30% in size
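50 nM RECQ1T1 preincubated 15 min with compound in Tris pH 8.0 buffer with MgCl2, DTT, Tween-20 and 2.5 ug/ml poly(dI-dC); started with 200 nM TAMRA/BHQ-2 forked duplex and 2 mM ATP. Unwinding read as fluorescence (525/598 nm), two reads 2 h apart.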
PI5P4Ka inh = PI5P4K alpha (human) kinase inhibition; AID 652105; P48426; max response, %; 1.2% of 330,000 active; PI5P4Kalpha enzyme, ADP-Glo luminescence, 60 min; active compounds read low; active = max response of -50% or lower; inconclusive = between -30% and -50%; inactive = -30% or higher; also: value at the top dose of about 77 µM
Target sequence (P48426 whole entry, looked up): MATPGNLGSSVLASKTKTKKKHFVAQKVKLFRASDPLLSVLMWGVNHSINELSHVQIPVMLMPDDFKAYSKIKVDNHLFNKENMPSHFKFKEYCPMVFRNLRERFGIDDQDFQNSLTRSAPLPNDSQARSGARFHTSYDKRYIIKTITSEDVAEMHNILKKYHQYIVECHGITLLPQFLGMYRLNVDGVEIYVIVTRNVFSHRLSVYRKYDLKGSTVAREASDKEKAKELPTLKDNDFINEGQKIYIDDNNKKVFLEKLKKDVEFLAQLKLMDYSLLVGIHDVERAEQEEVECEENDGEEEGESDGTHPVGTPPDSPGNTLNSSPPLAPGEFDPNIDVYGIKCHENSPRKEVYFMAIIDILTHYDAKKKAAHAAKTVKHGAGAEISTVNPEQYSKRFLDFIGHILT
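Enzyme plus substrate dispensed, test compounds pinned in, then ATP (5 microM final) added. After 60 min at RT, ADP-Glo reagent 1 for 45 min and reagent 2 for 30 min preceded luminescence imaging.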
Hits are given with their value; 0 = inactive; ? = inconclusive; - = no result shown; [ ] = remark or other dose. Unless noted, calls follow the shape of the dose curve; as a rule, active = well fitted curve in the direction sought with a large enough effect; inconclusive = small, poorly fitted or top-dose-only effect, or another doubt; inactive = no such curve, though single readings can be large; an effect the other way counts as inactive or inconclusive.

SMILES	FEN1 inhibitor	KAT2A inh	APE1 inh	BLM inh	RECQ1 helicase	PI5P4Ka inh
COc1ccc(OC)c(N=c2ssnc2Cl)c1	0	28µM	0	0	0	-64
COc1ccc2c(c1)CC/C(=C\c1ccc(OC)c(Cn3cccn3)c1)C2=O	0	0	0	0	0	0
COc1cc(-c2cc(NC=O)c3ncc(-c4ccc(C(C)=O)cc4)n3c2)ccc1O	-	-	-	-	-	-61
O=C(N/N=C/c1cc(Br)c(O)c(Br)c1O)c1cccnc1	0	0	0	0	-	-59.4
C=CCOc1ccc(/C=C2\C(=N)N3N=C(S(=O)(=O)CC)SC3=NC2=O)cc1OC	0	0	0	0	0	?
COc1ccc(C(CC(=O)N2CCCC(C)C2)c2c(OC)cc(OC)c3c(-c4ccccc4)cc(=O)oc23)cc1 (stereo not drawn)	0	0	?	0	0	?
Cc1cc(C)c(S(=O)(=O)/N=C2\C=C(Nc3ccc(C(=O)O)cc3)C(=O)c3ccccc32)c(C)c1	?	0	0	?	-	-79
O=c1c(O)c(-c2cc(O)c(O)c(O)c2)oc2cc(O)ccc12	-	?	0.282µM	0	4.47µM	-
Cc1cccc(Nc2nnc(SC/C(O)=C(\C#N)c3nc4ccccc4[nH]3)s2)c1C	0	0	0	0	0	-59
O=c1nc2ccccc2c(NS(=O)(=O)c2ccc(Cl)cc2)n1-c1ccccc1	0	3.2µM	0	0	0	0
CCCCCCCCCCCCCCCC(=O)OCC(O)C1OC(=O)C(O)=C1O (stereo not drawn)	-	8.91µM	-	?	?	-
CCCCC(=O)c1ccc(O)cc1	0	0	0	0	0	-
O=C(O)c1ccc(NC2=C/C(=N/S(=O)(=O)c3ccccc3)c3ccccc3C2=O)cc1	?	0	?	14µM	0	?
C(=C\c1ccnc2ccccc12)/c1ccc(N2CCNCC2)cc1	0	-	-	-	-	-
CC(=O)N[C@@H](CCCNC(=N)N)C(=O)N[C@H](CC1CCCCC1)C(=O)N[C@@H]1CCC2SC[C@@H](C(=O)N[C@H](CCCNC(=N)N)C(=O)N[C@H](Cc3ccc(Cl)cc3)C(N)=O)N2C1=O (stereo partly drawn)	-	0	0	0	0	-
Cc1cc2nc3c(=O)n(CCc4ccccc4)c(=O)[nH]c3nc2cc1N	0	?	0	0	0	-86
COc1cc(/C=C2\C(=O)ON=C2c2ccccc2)cc(OC)c1OC	0	0	0	0	0	0
CCN(CC)/[N+]([O-])=N/OCOC(=O)C(C)c1ccc(CC(C)C)cc1 (stereo not drawn)	0	-	-	-	-	-
Cc1c(C#N)c(O)[nH]c(=O)c1N=Nc1ccc(S(N)(=O)=O)cc1	0	0	?	0	-	-76
CCN(CC)S(=O)(=O)c1cccc(N=NC2=C(O)CCCC2=O)c1	0	0	0	0	?	0
O=C(O)c1cc(N=Nc2c(O)[nH]c3ccc([N+](=O)[O-])cc23)ccc1Cl	0	0	?	0	-	-73.1
NC(=O)C1CCN(c2nc(-c3cccc([N+](=O)[O-])c3)cs2)CC1	-	-	0	-	-	-
O=S(=O)(Nc1cccc2cccnc12)c1ccc(Br)s1	-	-	0	0	0	-
CN=c1scc(C)n1/N=C/c1cc(Br)c(O)c(OC)c1	0	0	0	0	0	0
NC(=O)N=Nc1c(O)[nH]c2ccc([N+](=O)[O-])cc12	0	0	0	0	0	0
SMILES	FEN1 inhibitor	KAT2A inh	APE1 inh	BLM inh	RECQ1 helicase	PI5P4Ka inh
CC(=O)NCCNc1ncnc2ccc(-c3ccoc3)cc12	-	25.1µM	0	0	0	-
C[C@H]1Cc2c(-c3ccccc3)nc3c(c2CO1)CN(C(=O)c1cccnc1)CC3	-	-	0[12.4 µM]	0[12.4 µM]	0[11.5 µM]	-
CCCCCCC[n+]1ccc(/C=C/c2c(C)[nH]c3ccccc23)c2ccccc21	45µM	-	-	-	-	-
C=C[C@@H]1[C@@H](C)[C@H](C)C(=O)C([C@H](O)C(C)C)[C@@H]1C (stereo partly drawn)	0	-	0	0	0	-
CCOc1cc(/C=C2/C(=N)N3C(=NC2=O)SN=C3S(=O)(=O)CC)ccc1OC(=O)c1ccco1	0	?	0	0	-	?
Nc1ccc(C(=O)O)cc1[N+](=O)[O-]	0	0	0	0	0	0
O=C1NC(=Nc2ccccc2Cl)S/C1=C\c1cccc([N+](=O)[O-])c1O	?	0	0	0	-	-85
Cc1ccc(S(=O)(=O)N2CCN(c3nc(-c4ncco4)nc4ccccc34)CC2)cc1	0	-	-	-	-	-
CSc1ccc(C=NNc2ccc(S(=O)(=O)Nc3ccccc3C(=O)O)cc2[N+](=O)[O-])cc1	0	?	8.4µM	-	-	-53
CCOC(=O)c1sc2cccc(F)c2c1S(=O)(=O)N1CCN(c2cccc(Cl)c2)CC1	0	0	-	0	-	-
CCOc1ccc(-c2csc(/C(C#N)=C\c3ccc(O)c([N+](=O)[O-])c3)n2)cc1	79µM	?	0	?	0	?
COc1ccc(/C=C/c2cnc3ccccc3n2)cc1OC	0	-	-	-	-	-
